Results as given in PubChem BioAssay (EPA / NIEHS).
Where “and” joins values, the source holds several entries; their conditions need not be identical. Equal entries are not always repeated. Results filed as inconclusive are left out. The source holds several records for some structures; these can differ, active in one and inactive in another. Calls of active or inactive are those of the source. The calls were made as follows, unless noted: active = hit-call score of the fitted dose curve at least 0.9, where 1 is the maximum; inactive = score below 0.9.

How the values were obtained:
[1] = biological target: Oxysterols receptor LXR-beta (Homo sapiens) (UniProt P55055); test: ATG_LXRb_TRANS: Attagene TRANS-FACTORIAL HepG2 Assay for human Liver X Receptor beta (LXRb) (AID 2282981; active = hit-call score of the fitted dose curve at least 0.9, where 1 is the maximum); conditions: HepG2 Attagene TRANS GAL4-LXRb reporter, mRNA
Chain of Oxysterols receptor LXR-beta (Homo sapiens) (P55055 whole entry, looked up, the tested form may be a part): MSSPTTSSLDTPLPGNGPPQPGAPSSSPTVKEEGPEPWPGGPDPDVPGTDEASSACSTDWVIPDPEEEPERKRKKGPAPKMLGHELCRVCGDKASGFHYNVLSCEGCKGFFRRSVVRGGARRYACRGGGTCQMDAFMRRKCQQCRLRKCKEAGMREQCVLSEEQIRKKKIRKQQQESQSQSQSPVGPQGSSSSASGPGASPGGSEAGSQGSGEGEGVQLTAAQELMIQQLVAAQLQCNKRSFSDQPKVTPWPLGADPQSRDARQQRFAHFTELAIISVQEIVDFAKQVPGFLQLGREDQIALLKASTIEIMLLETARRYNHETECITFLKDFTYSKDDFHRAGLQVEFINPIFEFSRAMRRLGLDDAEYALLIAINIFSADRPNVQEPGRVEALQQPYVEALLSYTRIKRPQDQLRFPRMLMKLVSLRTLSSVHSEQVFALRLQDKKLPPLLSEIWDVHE
Outline: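 Readout: fluorescent reporter mRNA fragments resolved by capillary electrophoresis after RT-PCR. System: transiently transfected human HepG2, exogenous LXRb-Gal4 chimera driving GAL4-UAS reporter, 24 h dosing. Activity fitted upward against DMSO baseline.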

[2] = biological target: Nuclear receptor subfamily 4 group A member 2 (Homo sapiens) (UniProt P43354); test: ATG_NURR1_TRANS: Attagene TRANS-FACTORIAL HepG2 Assay for human Nuclear Receptor Related Protein 1 (NURR1) (AID 2282985; active = hit-call score of the fitted dose curve at least 0.9, where 1 is the maximum); conditions: HepG2 Attagene TRANS reporter, mRNA readout
Chain of Nuclear receptor subfamily 4 group A member 2 (Homo sapiens) (P43354 whole entry, looked up, the tested form may be a part): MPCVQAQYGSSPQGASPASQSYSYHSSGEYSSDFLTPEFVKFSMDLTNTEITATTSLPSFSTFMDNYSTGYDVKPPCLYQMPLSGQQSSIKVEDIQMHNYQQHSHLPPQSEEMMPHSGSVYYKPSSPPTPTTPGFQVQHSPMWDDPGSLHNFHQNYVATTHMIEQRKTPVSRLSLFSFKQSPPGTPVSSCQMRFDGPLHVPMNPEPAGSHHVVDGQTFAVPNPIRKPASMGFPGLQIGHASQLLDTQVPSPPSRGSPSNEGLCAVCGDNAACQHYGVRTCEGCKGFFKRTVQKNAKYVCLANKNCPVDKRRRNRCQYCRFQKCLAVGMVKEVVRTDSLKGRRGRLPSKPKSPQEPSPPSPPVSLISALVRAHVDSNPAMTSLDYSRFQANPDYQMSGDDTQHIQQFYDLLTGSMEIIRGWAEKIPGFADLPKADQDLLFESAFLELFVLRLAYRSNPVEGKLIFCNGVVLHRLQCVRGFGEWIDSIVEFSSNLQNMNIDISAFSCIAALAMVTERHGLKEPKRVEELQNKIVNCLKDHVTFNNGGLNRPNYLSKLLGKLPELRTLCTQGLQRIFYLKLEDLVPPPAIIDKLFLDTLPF
Outline: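 Read-out: reporter mRNA induction by RT-PCR plus capillary electrophoresis with fluorescence detection, after 24 h dosing of transfected HepG2 cells. Exogenous NR-Gal4 chimera activity drives GAL4-UAS reporter; activity fitted upward versus DMSO.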

[3] = biological target: Transcriptional activator Myb (Homo sapiens) (UniProt P10242); test: ATG_Myb_CIS: Attagene CIS-FACTORIAL HepG2 Assay for human Myeloblastosis (Myb) Proto-Oncogene Transcription Factor (AID 2282986); conditions: HepG2 Attagene CIS-FACTORIAL Myb reporter transcription; actives raise or lower the signal
Chain of Transcriptional activator Myb (Homo sapiens) (P10242 whole entry, looked up): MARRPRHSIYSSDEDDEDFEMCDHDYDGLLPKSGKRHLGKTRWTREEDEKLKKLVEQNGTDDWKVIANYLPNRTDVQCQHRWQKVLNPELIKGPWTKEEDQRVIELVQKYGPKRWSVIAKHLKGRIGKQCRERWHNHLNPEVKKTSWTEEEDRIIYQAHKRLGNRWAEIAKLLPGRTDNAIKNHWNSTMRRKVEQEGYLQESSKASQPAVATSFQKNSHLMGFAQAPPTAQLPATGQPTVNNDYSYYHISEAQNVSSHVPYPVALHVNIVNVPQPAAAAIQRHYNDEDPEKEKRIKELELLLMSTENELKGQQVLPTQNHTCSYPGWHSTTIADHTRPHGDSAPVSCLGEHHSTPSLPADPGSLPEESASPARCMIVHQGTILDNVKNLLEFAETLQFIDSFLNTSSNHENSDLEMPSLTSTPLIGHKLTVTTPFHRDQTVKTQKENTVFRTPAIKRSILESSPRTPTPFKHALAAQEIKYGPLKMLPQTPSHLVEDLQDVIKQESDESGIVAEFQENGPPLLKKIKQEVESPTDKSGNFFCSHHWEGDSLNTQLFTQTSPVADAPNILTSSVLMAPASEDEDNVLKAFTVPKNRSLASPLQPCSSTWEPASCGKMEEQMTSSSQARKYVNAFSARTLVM
Outline: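 Transiently transfected HepG2 cells carrying a multiplexed cis-promoter reporter set report endogenous Myb activity after 24 h compound exposure. Reporter mRNA is read by RT-PCR with capillary electrophoresis of fluorescent products, fitted bidirectionally against DMSO.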

[4] = biological target: Nuclear respiratory factor 1 (Homo sapiens) (UniProt Q16656); test: ATG_NRF1_CIS: Attagene CIS-FACTORIAL HepG2 Assay for human Nuclear Respiratory Factor 1 (NRF1) Orphan Gene (AID 2282987); conditions: HepG2 NRF1 cis-element reporter, Attagene multiplex; actives raise or lower the signal
Chain of Nuclear respiratory factor 1 (Homo sapiens) (Q16656 whole entry, looked up): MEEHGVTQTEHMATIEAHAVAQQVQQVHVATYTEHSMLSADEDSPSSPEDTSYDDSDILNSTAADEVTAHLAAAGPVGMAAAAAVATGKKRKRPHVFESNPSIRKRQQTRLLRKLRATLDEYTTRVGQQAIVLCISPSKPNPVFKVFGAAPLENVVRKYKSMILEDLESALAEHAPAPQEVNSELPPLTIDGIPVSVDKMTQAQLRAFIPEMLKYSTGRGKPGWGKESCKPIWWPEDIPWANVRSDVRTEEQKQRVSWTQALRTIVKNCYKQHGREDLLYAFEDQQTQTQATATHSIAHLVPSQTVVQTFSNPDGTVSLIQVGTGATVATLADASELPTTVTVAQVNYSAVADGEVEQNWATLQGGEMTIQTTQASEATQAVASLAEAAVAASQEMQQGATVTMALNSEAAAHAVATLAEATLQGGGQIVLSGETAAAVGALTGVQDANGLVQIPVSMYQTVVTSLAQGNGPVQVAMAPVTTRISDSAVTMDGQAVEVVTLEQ
Outline: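 HepG2 cells transiently transfected with multiple cis-regulated reporter units, exposed 24 h. Reporter mRNAs measured by RT-PCR, fluorescent labelling, HpaI digestion and capillary electrophoresis; bidirectional fitting against DMSO.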

[5] = biological target: Myc proto-oncogene protein (Homo sapiens) (UniProt P01106); test: ATG_Myc_CIS: Attagene CIS-FACTORIAL HepG2 Assay for human Myelocytomatosis (Myc) Proto-Oncogene Transcription Factor (AID 2282990); conditions: HepG2, Attagene cis-reporter transcription factor activity; actives raise or lower the signal
Chain of Myc proto-oncogene protein (Homo sapiens) (P01106 whole entry, looked up): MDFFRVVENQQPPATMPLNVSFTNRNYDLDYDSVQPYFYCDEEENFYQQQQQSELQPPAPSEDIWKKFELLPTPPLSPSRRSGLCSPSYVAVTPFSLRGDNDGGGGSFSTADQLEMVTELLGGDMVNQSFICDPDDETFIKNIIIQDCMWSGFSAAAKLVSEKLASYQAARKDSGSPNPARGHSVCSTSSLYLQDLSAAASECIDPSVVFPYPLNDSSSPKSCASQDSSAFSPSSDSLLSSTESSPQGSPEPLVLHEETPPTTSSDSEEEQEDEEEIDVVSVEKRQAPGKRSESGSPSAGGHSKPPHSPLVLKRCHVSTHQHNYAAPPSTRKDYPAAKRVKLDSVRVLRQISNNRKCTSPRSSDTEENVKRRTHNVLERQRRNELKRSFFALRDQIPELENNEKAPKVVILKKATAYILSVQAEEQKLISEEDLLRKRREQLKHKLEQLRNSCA
Outline: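 Transiently transfected HepG2 cells bearing cis-promoter reporter units for endogenous transcription factors; 24 h exposure. Reporter mRNA measured by RT-PCR, 6-FAM primer extension, HpaI cut and capillary electrophoresis; bidirectional fit relative to DMSO.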

[6] = ATG_NRF2_ARE_CIS: Attagene CIS-FACTORIAL HepG2 Assay for human Nuclear Factor Erythroid 2 Related Factor 2 (NFR2) response to Antioxidant Response Elements (ARE) (AID 2282992); conditions: HepG2 Attagene ARE/NRF2 reporter, transcription factor activity; actives raise or lower the signal;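 as to AC50: reporter mRNA level measured by RT-PCR and capillary electrophoresis fluorescence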
Outline: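 Readout: reporter mRNA quantified by RT-PCR plus FAM-labelled primer extension, HpaI digestion and capillary electrophoresis, 24 h after dosing transfected HepG2 cells. Gain or loss of signal is fitted bidirectionally against DMSO baseline.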

[7] = ATG_Oct_MLP_CIS: Attagene CIS-FACTORIAL HepG2 Assay for human Octamer-Binding Transcription Factor (Oct) (AID 2282993); conditions: HepG2 Attagene cis-factorial Oct reporter, mRNA; actives raise or lower the signal
Outline: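 Using HepG2 cells bearing transfected cis-reporter constructs, mRNA induction was read after 24 h by fluorescent RT-PCR and capillary electrophoresis, with DMSO defining baseline for gain- or loss-of-signal fits.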

[8] = biological target: Cellular tumor antigen p53 (Homo sapiens) (UniProt P04637); test: ATG_p53_CIS: Attagene CIS-FACTORIAL HepG2 Assay for human p53 Transcription Factor (AID 2282994); conditions: HepG2 p53 cis-element reporter, Attagene mRNA; actives raise or lower the signal
Chain of Cellular tumor antigen p53 (Homo sapiens) (P04637 whole entry, looked up): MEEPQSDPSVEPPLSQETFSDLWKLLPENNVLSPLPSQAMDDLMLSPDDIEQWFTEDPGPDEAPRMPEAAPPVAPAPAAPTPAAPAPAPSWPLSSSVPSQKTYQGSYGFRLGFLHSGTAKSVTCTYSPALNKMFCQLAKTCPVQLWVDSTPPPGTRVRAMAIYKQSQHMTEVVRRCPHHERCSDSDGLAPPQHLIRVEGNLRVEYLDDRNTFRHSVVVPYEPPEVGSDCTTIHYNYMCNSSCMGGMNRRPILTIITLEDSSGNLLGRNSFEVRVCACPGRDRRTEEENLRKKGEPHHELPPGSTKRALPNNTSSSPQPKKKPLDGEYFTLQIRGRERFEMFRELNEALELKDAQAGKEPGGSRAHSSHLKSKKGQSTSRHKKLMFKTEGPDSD
Outline: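 Read-out: reporter mRNA by RT-PCR plus capillary electrophoresis with fluorescence detection. Human HepG2 liver cells carried transfected multi-reporter cis-element constructs, dosed 24 h. Gain or loss of signal fitted bidirectionally against DMSO control.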

[9] = BSK_3C_TissueFactor: BioMAP Diversity Plus: 3C Assay for Tissue Factor Biomarker Activity (AID 2282997); conditions: BioMAP 3C HUVEC, tissue factor biomarker readout; actives raise or lower the signal
Outline: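 Tissue factor on primary human umbilical vein endothelium was read by ELISA 24 h after dosing, gain or loss relative to DMSO. Cytotoxicity ran alongside via SRB (0.1%, TCA-fixed, 560 nm).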

[10] = BSK_3C_VCAM1: BioMAP Diversity Plus: 3C Assay for Vascular cell adhesion molecule 1 (VCAM1) Biomarker Activity (AID 2282999); conditions: BioMAP 3C HUVEC, VCAM1 ELISA, cytokine-stimulated; actives raise or lower the signal
Outline: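 HUVEC primary cells, 24 h compound exposure; VCAM-1 by ELISA; gain/loss of signal fitted bidirectionally vs DMSO baseline.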

[11] = BSK_4H_Eotaxin3: BioMAP Diversity Plus: 4H Assay for Eotaxin 3 Biomarker Activity (AID 2283000); conditions: primary human endothelial cells (HUVEC); actives raise or lower the signal
Outline: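 Human umbilical vein endothelial cells (BSK_4H system) dosed with test chemical; Eotaxin-3 (CCL26) measured by ELISA 24 h after dosing. Bidirectional curve fitting relative to DMSO negative control as baseline.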

[12] = biological target: Hepatocyte nuclear factor 4-alpha (Homo sapiens) (UniProt P41235); test: ATG_HNF4a_TRANS: Attagene TRANS-FACTORIAL HepG2 Assay for human Hepatocyte Nuclear Factor 4 alpha (HNF4a) (AID 2282982; active = hit-call score of the fitted dose curve at least 0.9, where 1 is the maximum); conditions: HepG2 HNF4a transactivation reporter, mRNA readout
Chain of Hepatocyte nuclear factor 4-alpha (Homo sapiens) (P41235 whole entry, looked up): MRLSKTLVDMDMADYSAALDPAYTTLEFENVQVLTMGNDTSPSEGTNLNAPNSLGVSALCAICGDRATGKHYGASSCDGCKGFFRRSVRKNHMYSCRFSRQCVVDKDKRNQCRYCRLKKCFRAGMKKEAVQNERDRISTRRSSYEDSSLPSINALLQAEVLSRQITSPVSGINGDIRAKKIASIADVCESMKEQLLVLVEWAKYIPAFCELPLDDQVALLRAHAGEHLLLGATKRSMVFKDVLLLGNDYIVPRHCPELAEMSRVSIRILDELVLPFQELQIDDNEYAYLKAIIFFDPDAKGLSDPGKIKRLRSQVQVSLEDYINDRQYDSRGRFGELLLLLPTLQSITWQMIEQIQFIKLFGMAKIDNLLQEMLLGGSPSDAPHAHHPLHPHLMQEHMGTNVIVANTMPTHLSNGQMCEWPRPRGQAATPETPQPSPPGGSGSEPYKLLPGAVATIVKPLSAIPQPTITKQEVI
Outline: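 Transient MRTU transfection of HepG2, 24 h dosing. Readout: reporter mRNA via RT-PCR + capillary electrophoresis, fluorescence; activity fit upward relative to DMSO control.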

[13] = ATG_M_06_TRANS: Attagene TRANS-FACTORIAL HepG2 Assay for M06 Transcription Factor (Internal Marker) (AID 2282983; active = hit-call score of the fitted dose curve at least 0.9, where 1 is the maximum;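 also: reporter transcript level by RT-PCR then capillary electrophoresis fluorescence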); conditions: HepG2 Attagene TRANS M06 internal marker reporter
Outline: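 Background-control reporter readout: after 24 h chemical exposure of transiently transfected HepG2 (GAL4-UAS reporter units), mRNA quantified by RT-PCR with fluorescent labeling and capillary electrophoresis. Gain-of-signal fitting against DMSO baseline.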

[14] = ATG_M_32_TRANS: Attagene TRANS-FACTORIAL HepG2 Assay for M32 Transcription Factor (Internal Marker) (AID 2282984; active = hit-call score of the fitted dose curve at least 0.9, where 1 is the maximum;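 also: transcript level of a background control reporter unit measured by RT-PCR and capillary electrophoresis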); conditions: HepG2 Attagene TRANS M32 internal marker reporter
Outline: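 Read-out: fluorescent reporter cDNA fragments resolved by capillary electrophoresis after RT-PCR of total RNA. Transfected HepG2 cells were exposed to chemical for 24 h. Activity scored in the positive direction relative to DMSO.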

[15] = ATG_NF_kB_CIS: Attagene CIS-FACTORIAL HepG2 Assay for human Nuclear Factor Kappa B (NF-kB) (AID 2282991); conditions: HepG2 Attagene cis-factorial NF-kB reporter mRNA; actives raise or lower the signal
Outline: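 HepG2 cells transfected with cis-promoter-driven reporter units, so endogenous transcription factor activity is measured. Reporter mRNA quantified 24 h after dosing by RT-PCR and capillary electrophoresis, with bidirectional fitting against DMSO.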

[16] = BSK_3C_uPAR: BioMAP Diversity Plus: 3C Assay for Urokinase-type plasminogen activator receptor (uPAR) Biomarker Activity (AID 2282998); conditions: BioMAP 3C HUVEC, uPAR biomarker ELISA; actives raise or lower the signal
Outline: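 In this endothelial cell-based assay, human umbilical vein primary cells were treated with chemicals and harvested at 24 h. uPAR was quantified using ELISA, with gains or losses fitted relative to DMSO controls.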

[17] = biological target: human Peroxisome Proliferator-activated Receptor alpha (PPARa), PPARA (gene 5465) (UniProt Q07869); test: ATG_PPARa_TRANS: Attagene TRANS-FACTORIAL HepG2 Assay for human Peroxisome Proliferator-activated Receptor alpha (PPARa) (AID 2283001; active = hit-call score of the fitted dose curve at least 0.9, where 1 is the maximum)
Chain of human Peroxisome Proliferator-activated Receptor alpha (PPARa), PPARA (gene 5465) (Q07869 whole entry, looked up, the tested form may be a part): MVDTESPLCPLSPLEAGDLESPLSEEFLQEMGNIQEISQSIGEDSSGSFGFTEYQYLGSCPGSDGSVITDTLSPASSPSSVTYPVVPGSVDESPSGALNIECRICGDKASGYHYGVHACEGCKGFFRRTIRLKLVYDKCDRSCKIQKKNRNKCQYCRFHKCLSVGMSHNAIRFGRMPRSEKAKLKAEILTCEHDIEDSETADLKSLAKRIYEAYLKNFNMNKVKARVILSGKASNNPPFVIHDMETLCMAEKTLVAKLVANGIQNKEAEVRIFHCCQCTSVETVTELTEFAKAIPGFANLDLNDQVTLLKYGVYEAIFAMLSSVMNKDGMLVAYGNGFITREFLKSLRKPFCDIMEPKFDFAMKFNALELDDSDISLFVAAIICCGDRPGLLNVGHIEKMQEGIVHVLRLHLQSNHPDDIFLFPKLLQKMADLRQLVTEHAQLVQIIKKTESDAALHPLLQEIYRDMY
Outline: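 Transient HepG2 transfection, GAL4-UAS reporters, NR-Gal4 chimeras; 24 h compound exposure. Readout: reporter transcripts by RT-PCR, 6-FAM primer extension, HpaI digest, capillary electrophoresis. Positive direction vs DMSO baseline.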

[18] = ATG_NFI_CIS: Attagene CIS-FACTORIAL HepG2 Assay for human Nuclear Factor I (NFI) (AID 2282989); conditions: HepG2 cis-regulatory reporter, NFI response element transcription; actives raise or lower the signal
Outline: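 Transfected HepG2 liver cells, exposed 24 h, supplied total RNA for oligo(dT) reverse transcription and reporter-specific PCR. Labelled, HpaI-cut fragments were sized by capillary electrophoresis; DMSO set the baseline for bidirectional fitting.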

[19] = biological target: Oxysterols receptor LXR-alpha (Homo sapiens) (UniProt Q13133); test: ATG_LXRa_TRANS: Attagene TRANS-FACTORIAL HepG2 Assay for human Liver X Receptor alpha (LXRa) (AID 2282980; active = hit-call score of the fitted dose curve at least 0.9, where 1 is the maximum); conditions: HepG2 Attagene TRANS reporter, LXRa transactivation
Chain of Oxysterols receptor LXR-alpha (Homo sapiens) (Q13133 whole entry, looked up, the tested form may be a part): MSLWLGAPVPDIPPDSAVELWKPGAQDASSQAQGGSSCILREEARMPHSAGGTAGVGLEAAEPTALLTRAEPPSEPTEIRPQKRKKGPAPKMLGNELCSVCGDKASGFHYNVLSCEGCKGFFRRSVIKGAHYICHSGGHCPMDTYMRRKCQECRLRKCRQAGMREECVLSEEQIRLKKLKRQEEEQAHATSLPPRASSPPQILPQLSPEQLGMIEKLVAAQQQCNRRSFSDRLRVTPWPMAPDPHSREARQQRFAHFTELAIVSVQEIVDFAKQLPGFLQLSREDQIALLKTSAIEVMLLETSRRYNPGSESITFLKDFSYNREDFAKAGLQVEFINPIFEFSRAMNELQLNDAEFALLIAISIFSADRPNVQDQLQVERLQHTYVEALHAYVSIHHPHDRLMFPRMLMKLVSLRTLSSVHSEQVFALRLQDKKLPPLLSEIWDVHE
Outline: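 Chemical-induced reporter mRNA measured by RT-PCR with fluorescent labelling and capillary electrophoresis after 24 h dosing of transiently transfected HepG2 cells expressing exogenous NR-Gal4 chimeras; increases scored against DMSO baseline.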

Measured: AC50

CC(Cc1ccc(OCC(=O)O)cc1)NCC(O)c1csc(C(F)(F)F)n1 (centres undefined)
not listed: [12] | [13] | [14] | [15] | [16] | [17] | [18] | [19]
inactive: all other assays above

CCCCCCCc1ccc(O)cc1
active: [6] 14.1 µM and 7.28 µM and 7.2 µM | [9] 38 µM | [16] 38.2 µM | [10] 35.1 µM | [11] 31.5 µM
inactive: [1] | [12] | [13] | [14] | [2] | [3] | [5] | [15] | [6] | [7] | [17]

c1nc[nH]n1
not listed: [12] | [16] | [18] | [19]
inactive: all other assays above

COP(N)(=S)OC
not listed: [1] | [2] | [12] | [13] | [17] | [19]
inactive: all other assays above

CCOP(=S)(Oc1ccc([N+](=O)[O-])cc1)c1ccccc1 (centres undefined)
active: [6] 7.75 µM
not listed: [1] | [8] | [12] | [14] | [17] | [19]
inactive: all other assays above

Cc1ccc(O)cc1C
inactive: [3] | [5] | [7] | [8] | [9] | [10] | [11]

O=P1(N(CCCl)CCCl)NCCCO1 (centres undefined)
not listed: [1] | [2] | [4] | [12] | [18] | [19]
inactive: all other assays above

c1cc2c3c(cccc3c1)CC2
not listed: [2] | [13] | [19]
inactive: all other assays above

Cc1cccc(N)c1
not listed: [2] | [17] | [19]
inactive: all other assays above

CC(Cl)(Cl)C(=O)O
not listed: [1] | [8] | [12] | [15] | [17] | [18] | [19]
inactive: all other assays above

C=CC(=O)OCC(CC)(COC(=O)C=C)COC(=O)C=C
active: [15] 5.65 µM | [6] 1.65 µM | [7] 25.5 µM | [9] 1.5 µM | [16] 3.57 µM | [10] 2.55 µM | [11] 2.41 µM
not listed: [1] | [14] | [18] | [19]
inactive: all other assays above

c1ccc(OP(Oc2ccccc2)Oc2ccccc2)cc1
not listed: [1] | [2] | [12] | [13] | [19]
inactive: all other assays above

C=CC(=O)OCC(F)(F)C(F)F
active: [15] 76 µM | [6] 50.3 µM | [8] 206 µM | [9] 24.6 µM | [10] 35.5 µM and 37 µM | [11] 30 µM and 21 µM
inactive: [12] | [13] | [14] | [2] | [3] | [18] | [5] | [7] | [9] | [17]

O=C(O)C(Cl)Cl
not listed: [1] | [2] | [8] | [12] | [14] | [15] | [16] | [17]
inactive: all other assays above

CCC1(c2ccccc2)C(=O)N=C(O)NC1=O (centres undefined)
not listed: [1] | [2] | [14] | [16] | [19]
inactive: all other assays above

CCN(CC)C1CCCCC1
not listed: [1] | [2] | [9] | [10] | [11] | [16] | [17] | [19]
inactive: all other assays above

N#C/C=C/c1ccccc1
not listed: [1] | [9] | [10] | [11] | [16] | [19]
inactive: all other assays above

ClC(Cl)(Cl)c1ccccc1
not listed: [1] | [12] | [14] | [15] | [16] | [19]
inactive: all other assays above
